Test results from the supplement of paper PMC11417369.
± gives the standard deviation of the averaged measurements. In all, about 25,000 sequences were measured (“ln(normalized median fluorescence intensity)”: median about 8.6, highest 2% from about 10 on). This excerpt belongs to a sample that is enriched for the highest values.

These sequences were tested on PfAP2-EXP AP2 domain (GST-tagged) (assay: gcPBM binding intensity (ln(normalized median fluorescence intensity)); higher = stronger DNA binding).
Procedure, shortened: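 Binding intensity is the highest Masliner-normalised natural-log median intensity over replicate spots in either probe orientation. To obtain it, GST-tagged P. falciparum DNA-binding domains made in E. coli were incubated for 1 h on an Agilent 4 × 180k array of primer-extended double-stranded 36-bp intergenic genomic probes plus negative controls. Detection used Alexa488 anti-GST antibody with scanning at 488 nm.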

| Sequence | gcPBM binding intensity (ln) |
| --- | --- |
| CACAAATAAATACATACACACATATATACTCATATA [CACACA_site4379] | 8.37 ± 0.49 |
| CAAACAAATATATGTTGTACTTATTATATATACATA [XGTACX_site2998] | 8.38 ± 0.33 |
| AGAAATAAGAAATATACACACATATATATATATATA [CACACA_site2808] | 10.2 ± 0.18 |
| ATTTAAAAAAAAAAAAAAAAAAAAAAAAAAAGAAAA [CACACA_negctrl_site722] | 8.01 ± 0.43 |
| TAAAAGGATACATATACACACATATATATATATATA [CACACA_site2791] | 10.2 ± 0.42 |
| TATATATACATACATACACACATATATATATATATT [CACACA_site4110] | 8.71 ± 0.4 |
| AGGATATGCAGACACACACACATATATATATATATA [CACACA_site2201] | 10.3 ± 0.41 |
| GAAAAAAAAAAAAAAAAACACACGGTACATTCAAAG [CACACA_site303] | 8.5 ± 0.58 |
| TTCTTTTTAATTAATACACACACACCCATATATATA [CACACA_site8719] | 8.83 ± 0.42 |
| CATATGTATTTATTCACACATATATATATATATATA [CACACA_site4207] | 10.2 ± 0.4 |
| TATCACAAAATATACTGTACATACAGGCAGTAATAT [XGTACX_site2487] | 8.71 ± 0.34 |
| TCTTTATATATATATATATGTGTGAATGTTAAGTAT [XGTACX_negctrl_site135] | 8.74 ± 0.33 |
| AAAAAAATAAATAAATGTACACATATATATATATAT [XGTACX_site4350] | 10.2 ± 0.47 |
| ATATATATGTATGTATGTACTTATTTATTTATTTAT [XGTACX_site7740] | 8.32 ± 0.16 |
| ATTATATAGAATTGTACATGCGAATTGTATAACGAT [TGCATGCA_site125] | 9.31 ± 0.57 |
| TTATACTATTTTTATACATGCATTTCTATATATTTT [TGCATGCA_site316] | 9.3 ± 0.28 |
| TTTTTTAAATTTAAAGTGCATTATTATATATTTGTA | 8.65 ± 0.15 |
| CATATACATAAACACACACACACATAAATAAATATA [CACACA_site4864] | 8.68 ± 0.54 |
| ATTATATATAATATAGTGCATGTAAAAAATAAAACA | 9.23 ± 0.33 |
| ATATATATATTTACATGTACACATCTATATATAAAC [XGTACX_site5581] | 9.445 ± 0.049 |
| TATATATATATATATACATGCATTTCTCATGTACAT [TGCATGCA_site621] | 10.2 ± 0.33 |
| ATTTTGTATATATTTTGTACATATTTTGTATATATT [XGTACX_site885] | 8.68 ± 0.3 |
| AATAAATATAAATACACACCCATATAAATATAAATA [CACACA_site7264] | 8.64 ± 0.51 |

| Sequence | gcPBM binding intensity (ln) |
| --- | --- |
| ATATAAATAAAAAAAAAAAAAAAAAAAAAAAAAAAA [CACACA_negctrl_site972] | 8.01 ± 0.43 |
| AAAATAAAAATAACAACACACATATACTATAATATT [CACACA_site2769] | 8.7 ± 0.46 |
| CAAAATAAAAAATTCACACACATATATATATATATA [CACACA_site2088] | 10.2 ± 0.38 |
| GCGTTATTAAATAATTCACACACATATATATATATA [CACACA_site8711] | 10 ± 0.38 |
| CTGAAGAAACTACAACGTACAAAATATGTATATATT [XGTACX_site3779] | 8.55 ± 0.4 |
| TACATATATAAAAAAACACACACATATATATATATA [CACACA_site8315] | 10.1 ± 0.46 |
| GTCCAATAAGGAAGAGTGCAAAAATTAAATAATATA [GTGCAC_site9751] | 8.76 ± 0.28 |
| AACAGATAATATAAAAAAAAAAAAAAAAATAATTAA [GTGCAC_negctrl_site69] | 8.07 ± 0.53 |
| ATATATATATATAATACACACTAAAGTAACATAATA [CACACA_site5580] | 9.74 ± 0.11 |
| AACTTTTAGAAGAACACACACATATAGATTATGACC [CACACA_site6256] | 8.8 ± 0.26 |
| ACCTGTAAAAATGTTTATATATATATATATATATAT [CACACA_negctrl_site1500] | 10.3 ± 0.37 |
| AACAATTATTGTAATGCATGCACTGAATATAGAAAG [TGCATGCA_site889] | 10.3 ± 0.24 |
| ATAATGTTTTATAATACACACATTATGTATATAAAT [CACACA_site4077] | 8.36 ± 0.38 |
| AAAAATAAAATATATACACACATATATATATATATA [CACACA_site2943] | 10.2 ± 0.64 |
| TTTGGGATAAAACAAAGTACTAACAAAATATATAAT [XGTACX_site8240] | 8.85 ± 0.47 |
| TTTTTATGAAAATAAACACACGATTTATTATATATA [CACACA_site1311] | 8.27 ± 0.34 |
| GTGTACAGACACAAAATATATACATATATATATATA [CACACA_negctrl_site1796] | 9.87 ± 0.54 |
| AAAAAAAAAAAAAAATGTACATATAAATAAATATAT [XGTACX_site7248] | 8.51 ± 0.42 |
| AAAAAATAAATAAACATAAATAAATAAATAAATATA [XGTACX_negctrl_site340] | 8.49 ± 0.33 |
| TTTAATAATATTTAGGTGCTATATATTATATGTATA | 8.32 ± 0.21 |
| AGTGTATATAGAAACATACACACATATTAATTTTAC [CACACA_site3127] | 8.3 ± 0.28 |
| TGCTACATTTTATGTACACACATATACAGATATATA [CACACA_site4646] | 8.42 ± 0.26 |
| GTAATACCCAAACACACACACATACCCATATATATA [CACACA_site5510] | 8.88 ± 0.52 |

| Sequence | gcPBM binding intensity (ln) |
| --- | --- |
| ATCTGACAAAAGTGTACACATATATATATATATATA [CACACA_site4814] | 10.2 ± 0.61 |
| AACATATATATAATATGTACATAATATATATAAATG [XGTACX_site1161] | 8.52 ± 0.3 |
| TGAATTTACAAAATCATGCACTTAATTACAGAATAA | 8.38 ± 0.26 |
| ACATATTAAAATATATGTACATAAAATATGAAAAAA [XGTACX_site5869] | 8.82 ± 0.3 |
| CATGTGCATATTAAATGTACATATATACATATATAC [XGTACX_site857] | 8.835 ± 0.064 |
| TCATACATGTATATGTGTACATATAATGTATATTCC [XGTACX_site6082] | 8.3 ± 0.3 |
| AATAAATAAAAAACATGTACAAATATAATATAGCAT [XGTACX_site6429] | 9.18 ± 0.5 |
| AAAACATACATATATACACACATATATATATATATA [CACACA_site1852] | 10.2 ± 0.23 |
| GTATTCTACAGACACATACACACATATATATATATA [CACACA_site3427] | 10.1 ± 0.22 |
| AAAAAAAAAAAATACACACACACATATATATATATA [CACACA_site731] | 10.2 ± 0.18 |
| AAAATATATTCAACTTGTACATATATATATATATAT [XGTACX_site7629] | 10.3 ± 0.13 |
| AGAAACCTTGTTAGTTAGCATATATATATATATATA [CACACA_negctrl_site372] | 10.2 ± 0.49 |
| ATTATTTATATTATGGTGCATAATTTTGGGTTTCTT | 8.86 ± 0.26 |
| TGAATATTTCTATATACACACATATATATATATATA [CACACA_site3451] | 10.3 ± 0.12 |
| TATATATATATATATGTACACACATATATACCTTTC [CACACA_site8854] | 10.2 ± 0.26 |
| GAACGCCATTCACATAAAGGGATACATAAATAAATA [XGTACX_negctrl_site330] | 8.4 ± 0.42 |
| ATTATTATATAGTGTGCATGCAATATTAATAAAACC [TGCATGCA_site245] | 10.3 ± 0.4 |
| TAAATAAGTATTACTAGTACACACAAGTTGTTAATC [XGTACX_site7074] | 8.57 ± 0.28 |
| CACTAAACATATACACGTACATGCAACGGATTTTTT [XGTACX_site461] | 8.74 ± 0.3 |
| TAACATAGCAATGTTTCACACACAAGAAAAAATACA [CACACA_site8747] | 8.84 ± 0.45 |
| GTTAATATACTTAATACACACACGAATATATATAAA [CACACA_site1181] | 8.69 ± 0.35 |
| ATTTTTTTTATTTTTTCAATATATATATATATATAT [CACACA_negctrl_site1444] | 10.2 ± 0.19 |
| TTATAATAAATATATAAAAAAAAAAAAAAAAAAAAA [CACACA_negctrl_site1639] | 7.97 ± 0.23 |

| Sequence | gcPBM binding intensity (ln) |
| --- | --- |
| GTGTAGTTAAAAAAAAGTACAGATTTTTTTTTTTTT [XGTACX_site849] | 8.43 ± 0.092 |
| ATTTATATTTTATATACACACATGAACTTATATGGA [CACACA_site3167] | 8.37 ± 0.41 |
| TAATATCATTTATGTAGTACTATAACAAGAACTATA [XGTACX_site3618] | 8.33 ± 0.35 |
| CATGATATATAAATATGTACATATATATATATATAT [XGTACX_site1760] | 10.2 ± 0.23 |
| GCATATATTATATATTTATTTATTTTTTTTTTTTAA [GTGCAC_negctrl_site193] | 8.32 ± 0.46 |
| TATAATAATACGTATTGTACTATTAGGTTAATTCGT [XGTACX_site264] | 8.34 ± 0.33 |
| TAATACCATAACAAGTGTACATAAATAATTATTGTA [XGTACX_site4949] | 8.8 ± 0.44 |
| ACAAATAAATATATATGTACATATATTTTTTTATTT [XGTACX_site2989] | 8.56 ± 0.37 |
| AATTGGAAGAAAAAAAAGGAAGGAAAGTTATTACAT [GTGCAC_negctrl_site74] | 8.62 ± 0.41 |
| AAATTATTATGAAATGGAAAATGCATAAATTGTTTT [XGTACX_negctrl_site206] | 8.63 ± 0.48 |
| TAGCCATTTTTATATTGTACTTATATAATCACATTT [XGTACX_site4407] | 8.72 ± 0.4 |
| TATAATGAGGATAATAGTACATATGAATACAAAAAA [XGTACX_site3665] | 8.86 ± 0.45 |
| ATATATATATATATATGTACACATATATTTCTTTTC [XGTACX_site3443] | 10 ± 0.47 |
| TTTTGTTCTAATATGGGAACATAAATATTAAATATA [CACACA_negctrl_site1787] | 8.22 ± 0.45 |
| TCTTTATTATTCGCCACACACATATATATATATATA [CACACA_site3077] | 10.2 ± 0.43 |
| TATGTAACAAAAAAAAGTACACATATATATAGTGTA [XGTACX_site7772] | 8.52 ± 0.39 |
| TTTTTAATTTTTTTTAAACACACACCGTACATTCAA [CACACA_site7925] | 8.54 ± 0.38 |
| TCCTTTTTTAAAAGTTGTACATTATTGTTATTTGTT [XGTACX_site4686] | 8.65 ± 0.3 |
| AAAAAAAAAAAAAAATATAAATATATATATATATAT [GTGCAC_negctrl_site28] | 10 ± 0.28 |
| TTATATACATAAAAATGTACTTTTTATAAAATATAT [XGTACX_site8281] | 8.21 ± 0.18 |
| TTTTTTTTTTTTTTTTGTACGTAAAAAAATATATAC [XGTACX_site1290] | 8.36 ± 0.22 |
